Assay outcomes from PubChem BioAssay.
Only some compounds are listed: those with a hit (about 1.4% of all), similar ones and a draw of the others.
MCL1 BIM primary = disrupts human MCL1 binding to BIM-BH3 peptide; hit rate 0.68% among 320,000; Q07820; inhibition, % at 10.9 µM; GST-MCL1 / FITC-Bim-BH3 fluorescence polarization;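 active = inhibition above the mean inhibition of all tested compounds plus 3 SD, set per campaign, cut at about 40% in these data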;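 also: 0% = DMSO wells and 100% = unlabeled Bim-BH3 peptide control; higher means more loss of mP so more displacement of Bim peptide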
MEX-5 binding = C. elegans MEX-5 TCR-2 RNA binding activity; Q9XUB2; MEX-5/FITC-TCR2 RNA binding, fluorescence polarization; hits give low values; hit rate 0.38% among 300,000; activity score (negative = inhibition of binding), % at 10 µM; AID 1832;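 active = inhibition past about -25% in most replicates, and total fluorescence under double the plate's negative control median, limit read from the data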;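 also: 0% = DMSO and -100% = 5 µM competing unlabeled TCR2 RNA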
EBV gp42 block = blocks Epstein-Barr virus glycoprotein 42 binding. hit rate 0.42% among 220,000. inhibition, % (tested at 21.74 µM). Fluorescence polarization binding assay, mP read-out. Q1HVG2. AID 1085; in the data active = inhibition above about 50%
Target sequence (Q1HVG2 whole entry, looked up): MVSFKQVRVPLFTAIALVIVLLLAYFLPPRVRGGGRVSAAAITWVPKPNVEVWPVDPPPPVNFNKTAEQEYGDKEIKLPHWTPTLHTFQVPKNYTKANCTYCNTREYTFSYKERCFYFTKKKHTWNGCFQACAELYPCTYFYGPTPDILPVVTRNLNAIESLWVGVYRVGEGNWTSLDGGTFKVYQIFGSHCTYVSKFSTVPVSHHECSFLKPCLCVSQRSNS
E coli Lon inh = inhibits E. coli Lon protease; purified E. coli Lon protease, fluorescence polarization; P0A9M0; hit rate 0.42% among 360,000; inhibition, % at 7.94 µM; in the data active = inhibition above about 13%, passing the limit was not always enough;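 also: 0% = enzyme with probe and DMSO and 100% = no enzyme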
Bcl-xL primary = Bcl-xL (human) inhibition; Q07817; GST-Bcl-xL / FITC-Bim BH3 peptide fluorescence polarization; inhibition, % at 10.9 µM; hit rate 0.7% among 320,000; AID 2129;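 active = inhibition above the mean of all tested compounds plus 3 SD, cutoff set per campaign, cut at about 30% in these data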;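 also: 0% = DMSO wells and 100% = unlabeled Bim-BH3 peptide competitor; inhibitors lower millipolarization by displacing the labeled peptide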
Target sequence (Q07817 whole entry, looked up): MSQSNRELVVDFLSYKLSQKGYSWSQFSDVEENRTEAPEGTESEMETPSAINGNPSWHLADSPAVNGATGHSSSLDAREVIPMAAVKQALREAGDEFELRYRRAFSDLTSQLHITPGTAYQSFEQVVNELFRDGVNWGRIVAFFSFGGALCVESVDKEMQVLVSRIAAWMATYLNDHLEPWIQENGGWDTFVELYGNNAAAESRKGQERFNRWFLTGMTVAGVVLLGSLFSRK
GLD-1 TGE inh = GLD-1-TGE RNA interaction inhibition (C. elegans) | inhibition, % at 5.96 µM | purified GLD-1 + fluorescein TGE RNA, fluorescence polarization | hit rate 0.44% among 320,000 | Q17339;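 active = percent inhibition above a per-plate cutoff, the plate mean of test compounds plus 3 SD, cut at about 30% in these data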;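 also: 0% = DMSO wells with GLD-1 and probe and 100% = wells lacking GLD-1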
eLon confirm = confirmation of E. coli Lon protease inhibitors | shares compounds with E coli Lon inh | purified E. coli Lon, fluorescence polarization | inhibition, % at 7.94 µM | hit rate 31% among 1,400 | AID 602230; in the data active = inhibition above about 16%;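 also: 0% = enzyme with probe and DMSO and 100% = no enzyme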
* marks the source's active call; other numbers are inactive results; / = not tested or not shown.

SMILES | MCL1 BIM primary | MEX-5 binding | EBV gp42 block | E coli Lon inh | Bcl-xL primary | GLD-1 TGE inh | eLon confirm
CC(C)n1c2ccccc2c2cc([N+](=O)[O-])ccc21 | 5.6 | 0.6 | -8.3 | 56.0* | 3.7 | 0.9 | -9.9
Cc1cccc(C)c1OCc1cc(C(=O)NCC2CC2)no1 | -0.3 | -0.6 | / | -3.5 | -0.8 | -0.9 | /
Cc1c(C=O)c2ccccc2n1CC(=O)NC(C)c1ccccc1 (stereo not given) | 2.4 | -1.0 | -2.6 | 0.5 | 5.8 | -9.0 | /
CC(=O)Nc1cccc2c1C(=O)N(c1ccccc1C)C2=O | -2.5 | -0.7 | -6.5 | 5.5 | 7.0 | -0.1 | /
C=CCOc1ccc(CNCC2CCCO2)cc1 (stereo not given) | 8.8 | 0.2 | / | 54.5* | 5.4 | -1.8 | 4.5
Cc1ccc(S(=O)(=O)N2CCn3cccc3C2C)cc1 (stereo not given) | 17.2 | / | / | 20.6* | 10.8 | 6.7 | -5.2
CC(=O)/C(C[N+]1(C)CCCCC1)=N\O | -9.2 | 2.3 | -20.6 | 22.6* | -4.7 | 2.6 | -1.5
O=C(O)/C=C/C(=O)NCc1ccccc1 | 2.3 | 1.0 | 7.6 | -4.5 | 5.3 | 0.5 | /
COc1ccc(O)c(C(=O)c2cnn(-c3ccccn3)c2)c1 | -7.8 | 1.7 | -1.1 | 84.2* | 0.2 | -6.2 | -12.5
CCOC(=O)c1ccc(CNC(=O)CSc2nc(NC(=O)c3ccccc3)c3c(C)c(C)oc3n2)cc1 | 1.3 | 0.2 | -6.4 | 17.1* | -2.5 | 6.9 | -4.3
COc1cc(C2C(C#N)=C(N)OC3=C2C(=O)CC(C)(C)C3)ccc1OCCN1CCOCC1 (stereo not given) | 4.7 | -0.6 | -0.1 | 1.6 | 5.3 | 3.5 | /
CC(=O)c1ccc(S(=O)(=O)N2CCN(CCOc3ccc(Br)cc3)CC2)cc1 | -17.7 | / | / | -3.3 | -8.8 | 9.1 | /
CSc1nc(SCCO)c2sc3nc(-c4ccco4)c4c(c3c2n1)CC(C)(C)OC4 | / | 1.0 | 17.6 | 4.7 | / | / | /
C/C(=N\NC(=O)CSc1nc2ccccc2s1)c1ccco1 | 5.7 | 1.3 | -4.8 | -5.4 | 4.8 | -1.1 | /
O=C1C(NS(=O)(=O)c2cccs2)=C(N2CCN(c3cccc(C(F)(F)F)c3)CC2)C(=O)c2ccccc21 | 15.2 | -0.9 | 31.4 | 21.9* | 17.0 | 15.5 | -0.5
CCC(C)c1ccc(NC(=O)COC(=O)CCNS(=O)(=O)c2cccs2)cc1 (stereo not given) | / | / | / | 25.9* | / | 2.2 | 45.1*
Clc1ccc2nc(-c3ccccc3)c(Cc3ccsc3)n2c1 | / | / | / | 17.7* | / | / | 12.1
Nc1nc(N)c2c(ccc3c2ccn3Cc2cccc([N+](=O)[O-])c2)n1 | / | / | / | -1.6 | / | / | /
COc1ccccc1C1C(C(N)=O)=C(C)Nc2nc(-c3ccc(Cl)cc3)nn21 (stereo not given) | 6.6 | -2.2 | 2.2 | -1.2 | 2.5 | 2.1 | /
CCn1c(SCC(=O)N/N=C/C=C/c2ccco2)nnc1-c1ccccc1 | 15.9 | -2.6 | -1.7 | 3.3 | 13.1 | 5.0 | /
O=C(Nc1cccc(C(=O)N2CCCCC2)c1)C1CCCC1 | / | / | / | 16.0* | / | / | -5.6
CCCCCCn1c(=O)[nH]c2nc3cc(N)c(C)cc3nc2c1=O | / | / | 148.3* | 116.5* | / | / | 48.8*
CCCCn1c(SCC(=O)Nc2cc(C)on2)nnc1-c1ccco1 | -2.6 | 1.4 | -4.2 | 14.2* | 2.7 | -3.4 | -2.7
O=C(NC(=S)Nc1ccc2c(c1)OCCO2)c1ccccc1F | 2.8 | -0.9 | -3.0 | 36.5* | 5.8 | -1.5 | -2.6
Cc1cc(C)n2nc(C)c(-c3ccccc3)c2n1 | 0.7 | 0.4 | / | 22.4* | 9.3 | 5.5 | -14.2
CCCCC[C@H]1CN(Cc2ccc(OC)cc2)C(=O)[C@@H]1CC(=O)NCc1ccccc1 | -2.7 | 0.2 | / | 2.2 | 2.0 | 1.1 | /
O=c1[nH][nH]c2c1C(C1CCCCC1)OC(C1CCCCC1)C2 (stereo not given) | / | / | / | 5.6 | / | / | /
CC(C)CC(NC(=O)C(NC(=O)C1CCC(=O)N1C(=O)OCc1ccccc1)C(C)C)C(=O)N1CCCC1C(N)=O (stereo not given) | -1.3 | -2.3 | / | 4.7 | -1.6 | 2.7 | /
O=C(Nc1cccc2ccccc12)NC(Cc1ccccc1)C(=O)O (stereo not given) | 9.6 | -0.1 | / | -3.0 | 8.3 | -0.5 | /
